In PubChem BioAssay (Tox21) one finds outcome data, which are given here for 31 molecules.

Results filed as inconclusive are left out. Activity calls are given as the source filed them. The call rests on the fitted dose curve.

Chain of Vitamin D3 receptor (Homo sapiens) (P11473 whole entry, looked up): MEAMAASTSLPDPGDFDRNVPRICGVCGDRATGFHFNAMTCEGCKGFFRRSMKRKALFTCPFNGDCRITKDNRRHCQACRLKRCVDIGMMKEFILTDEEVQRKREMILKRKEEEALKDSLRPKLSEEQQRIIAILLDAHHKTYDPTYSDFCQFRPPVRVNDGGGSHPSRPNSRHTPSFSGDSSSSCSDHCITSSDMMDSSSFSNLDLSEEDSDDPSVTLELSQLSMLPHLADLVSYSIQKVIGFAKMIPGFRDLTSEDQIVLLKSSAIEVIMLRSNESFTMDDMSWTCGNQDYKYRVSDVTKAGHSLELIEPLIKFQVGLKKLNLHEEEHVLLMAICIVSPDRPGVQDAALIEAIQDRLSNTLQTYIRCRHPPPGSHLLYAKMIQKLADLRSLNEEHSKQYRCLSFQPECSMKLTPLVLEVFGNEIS

For this test, the target named is Vitamin D3 receptor (Homo sapiens) (UniProt P11473). Briefly: qHTS assay to identify small molecule agonists of the vitamin D receptor (VDR) signaling pathway (AID 743222). The following applies: HEK293T VDR-UAS-bla, beta-lactamase FRET ratio, 16 h; series mostly up to 63.5 µM. The procedure, abridged:
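Using LiveBLAzer B/G FRET detection, agonism was scored in VDR-bla cells exposed overnight (16 h, 37C) to DMSO-dissolved compounds; substrate incubation was 2 h at room temperature.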
(In general: Quantitative high-throughput screening tests each substance at several concentrations.)
Regarding `O=C1c2ccccc2C(=O)N1CCl`, the outcome was inactive. The same measure for `CCCCOC(=O)c1ccccc1`: “inactive”. The same measure for `Brc1ccc(-c2ccccc2)cc1`: “inactive”; for `CCOc1cc([N+](=O)[O-])c(OCC)cc1N1CCOCC1`: “inactive”. The same measure for `O=C(CCNNC(=O)c1ccncc1)NCc1ccccc1`: “inactive”; for `COc1ccc(-c2cc(=O)c3c(O)cc(O[C@@H]4O[C@H](CO[C@@H]5O[C@@H](C)[C@H](O)[C@@H](O)[C@H]5O)[C@@H](O)[C@H](O)[C@H]4O)cc3o2)cc1O`: “inactive”; for `Cc1cccc2nccnc12`: “inactive”. `O=C(OCC1(COC(=O)c2cccnc2)CCCC(COC(=O)c2cccnc2)(COC(=O)c2cccnc2)C1O)c1cccnc1`: the result was inactive. On to `OC[C@H](Cc1cccc(O)c1)[C@H](CO)Cc1cccc(O)c1`, for which the result was inactive.

With `C=C(C)C(=O)OCCN(CC)CC`, the outcome was inactive. For `COCCc1ccc(OCC2CO2)cc1` (stereo unspecified) the value was “inactive”; for `COC(=O)c1ccccc1C(=O)c1ccc(OCCN2CCCCC2)cc1`, “inactive”. For `CC(C)=O` the value was “inactive”; for `O=C(O)c1cc(Br)c(O)c(Br)c1`, “inactive”. Consider `CCNC(=O)C1CC(C)CCC1C(C)C` (stereo unspecified), for which the result was inactive. The same measure for `O=C(O)c1cc(Cl)cc([N+](=O)[O-])c1Cl`: “inactive”; for `CC1=C(C(=O)O)N2C(=O)[C@@H](NC(=O)[C@H](N)c3ccc(O)cc3)[C@H]2SC1`: “inactive”. The same measure for `C[C@H](CCC(=O)O)[C@H]1CC[C@H]2[C@@H]3C(=O)C[C@@H]4CC(=O)CC[C@]4(C)[C@H]3CC(=O)[C@]12C`: “inactive”; for `NC(CO)C(=O)NNCc1ccc(O)c(O)c1O` (stereo unspecified): “inactive”. The same measure for `COC(=O)[C@@H]1[C@H]2C[C@H]3c4[nH]c5ccccc5c4CCN3C[C@@H]2CC[C@@H]1O`: “inactive”; for `CCC(C)NC(N)=O` (stereo unspecified): “inactive”; for `COc1nccnc1NS(=O)(=O)c1ccc(N)cc1`: “inactive”. With `O=C(NCCN1CCOCC1)c1ccc(Cl)cc1`, the result was inactive.

With `N[C@@H](CCC(=O)N[C@@H](CS)C(=O)NCC(=O)O)C(=O)O`, the result was inactive. The same measure for `COc1ccc2nc(SCc3ncc(C)c(OC)c3C)[nH]c2c1`: “inactive”; for `CC(C)OC(=O)CCCCC(=O)OC(C)C`: “inactive”; for `COC(=O)CCc1ccc(OCC(O)CNC(C)C)cc1` (stereo unspecified): “inactive”.

Regarding `O=C(CCN1CCN(CCO)CC1)N1c2ccccc2Sc2ccc(C(F)(F)F)cc21`, the result was inactive.

With `CCOCCOCCOCC`, the result was inactive. The same measure for `N[C@@H](CCC(=O)Nc1ccc([N+](=O)[O-])cc1)C(=O)O`: “inactive”; for `Cc1ccc2ccc(Cl)cc2n1`: “inactive”.
